Laboratory results published in the supplement of paper PMC3334620.
Whole data set: some 33,000 sequences, median “E-score (-0.5 to 0.5)” near -0.012, cut for the highest 2% near 0.29. Only a selection was taken, and the highest values are over-represented in it overall.

Molecular target: T1, Ybr033w (UniProt P38073)
T1 sequence: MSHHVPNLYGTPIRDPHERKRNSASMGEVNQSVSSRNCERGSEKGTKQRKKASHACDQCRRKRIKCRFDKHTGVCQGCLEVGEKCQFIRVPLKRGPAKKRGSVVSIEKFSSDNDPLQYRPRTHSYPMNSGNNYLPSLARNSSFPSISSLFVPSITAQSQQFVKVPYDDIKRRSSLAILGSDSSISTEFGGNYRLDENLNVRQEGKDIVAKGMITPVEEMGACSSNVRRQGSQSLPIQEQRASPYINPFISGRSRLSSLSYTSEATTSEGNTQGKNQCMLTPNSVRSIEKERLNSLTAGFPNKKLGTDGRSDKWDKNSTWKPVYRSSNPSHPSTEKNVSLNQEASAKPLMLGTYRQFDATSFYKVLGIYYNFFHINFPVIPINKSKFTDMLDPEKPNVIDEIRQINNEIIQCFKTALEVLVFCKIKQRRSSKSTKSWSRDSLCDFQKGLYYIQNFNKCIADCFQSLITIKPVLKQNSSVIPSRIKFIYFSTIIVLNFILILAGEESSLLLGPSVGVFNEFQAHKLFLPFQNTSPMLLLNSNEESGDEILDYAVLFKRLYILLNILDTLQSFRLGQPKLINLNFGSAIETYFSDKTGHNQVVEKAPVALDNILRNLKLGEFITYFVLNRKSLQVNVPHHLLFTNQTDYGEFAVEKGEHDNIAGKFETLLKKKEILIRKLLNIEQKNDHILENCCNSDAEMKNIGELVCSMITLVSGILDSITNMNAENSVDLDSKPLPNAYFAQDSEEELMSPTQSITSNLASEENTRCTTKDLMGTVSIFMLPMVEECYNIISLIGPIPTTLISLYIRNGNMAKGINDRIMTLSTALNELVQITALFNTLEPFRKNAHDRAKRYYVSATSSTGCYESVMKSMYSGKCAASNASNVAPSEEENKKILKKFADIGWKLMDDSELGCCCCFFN
Assay: PBM E-score (8-mer binding enrichment) (E-score (-0.5 to 0.5)); higher = stronger / more preferred TF binding
Details: protein concentration: 200 nM; construct: GST-full length
Outline: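 Yeast transcription factors, full-length or as DNA-binding domains, were expressed with a GST tag using PURExpress in vitro transcription/translation. At about 100-200 nM they were applied to universal all-10-mer Agilent arrays, double-stranded by primer extension on fresh or once-stripped slides. Fluorescent anti-GST detected bound protein, and masliner normalised the scans. E-scores for ungapped eight-base words, pooled with reverse complements, came from the Universal PBM Analysis Suite.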

Row | Sequence | PBM E-score
1 | GAATTTTA | 0.295
2 | ACATAAGA | 0.293
3 | CAAATAAA | 0.2
4 | GCATCGAC | -0.0951
5 | GCAAGCGC | -0.00847
6 | CGAATTAC | 0.135
7 | ACCTTCCG | -0.032
8 | CCACAGGC | -0.336
9 | AAAAATAA | 0.275
10 | AGCCCACG | -0.202
11 | CCGCTAAC | -0.0857
12 | AAGAAGAA | 0.185
13 | ATATTAAG | 0.285
14 | AGTTATTC | 0.345
15 | GCGGACTA | -0.0323
16 | TTAATAAA | 0.381
17 | AGGAATCG | 0.116
18 | ATCTTTAC | 0.203
19 | ATACTGAG | 0.267
20 | AGGAACAA | 0.402
21 | CATTCTCC | 0.0353
22 | GCGTGAAA | 0.0243
23 | CTCAGAGC | -0.191
24 | CAAGATTA | 0.185
25 | GTAATTAC | 0.218

Row | Sequence | PBM E-score
26 | AGATCTGA | -0.108
27 | AAAACTAT | 0.217
28 | AGCATAAA | 0.141
29 | TTATATAA | 0.411
30 | CTGATTCC | -0.0421
31 | CTTCATTA | 0.291
32 | CATATTAC | 0.17
33 | AACTTAAA | 0.237
34 | TCCCTACA | -0.0308
35 | ATGCTGCG | -0.15
36 | GATTGTAC | 0.0766
37 | ACGAAGAC | -0.177
38 | TAATTAAA | 0.276
39 | CAAGTGGC | 0.0512
40 | GGGATTGA | -0.148
41 | ATTATTTA | 0.373
42 | CAATTTCC | 0.195
43 | AAAACTAA | 0.328
44 | AAATTTCA | -0.0112
45 | ATGTTCAG | -0.137
46 | GATTATCC | 0.396
47 | TAGCTTGA | -0.0114
48 | AATGATCC | 0.421
49 | CGGGGCAC | -0.319
50 | CCATTTAG | -0.056

Row | Sequence | PBM E-score
51 | ACTATTTA | 0.235
52 | ACTTTAAT | 0.114
53 | AACTAGAC | 0.0442
54 | CGAACAAA | 0.191
55 | CGGGAACA | 0.331
56 | CGATGAAC | -0.00159
57 | GACATTAC | 0.164
58 | AAAGTTAC | 0.224
59 | CCAGGGCA | -0.266
60 | GATCTTCA | 0.0894
61 | GAAAATTC | 0.285
62 | GATCAATC | 0.184
63 | GTTGAGTA | 0.127
64 | GAAAATCC | 0.308
65 | TCGGAAAA | 0.424
66 | AGAAATAA | 0.36
67 | AAGTATAA | 0.152
68 | CACTTTAG | 0.112
69 | CCGCTCAG | -0.111
70 | AACAGATA | 0.096
71 | CAGAGTAA | -0.0159
72 | ATAAAATA | 0.344
73 | ATAACTGC | 0.193
74 | CCGACTCC | -0.185
75 | ATGGAAAT | 0.175

Row | Sequence | PBM E-score
76 | AGACTGTA | -0.175
77 | CTGGCCGC | -0.0871
78 | CTGGTGCA | -0.31
79 | GGAATTCA | 0.288
80 | GGCCTAAC | -0.013
81 | ACTAACCC | 0.0277
82 | AAAAATTC | 0.228
83 | AATATCAG | 0.299
84 | CTGGCTTC | -0.174
85 | ACCGGAAA | 0.151
86 | GCAATATA | 0.123
87 | AGTTAATG | 0.216
88 | AGCACTGC | -0.022
89 | TACGAGTA | 0.297
90 | AATCCAGC | 0.0372
91 | AAATTGAC | 0.108
92 | ATATTAAA | 0.355
93 | AACAAACG | 0.183
94 | AGGTAGGC | -0.147
95 | ATTTAATC | 0.352
96 | AAACGCGA | 0.0304
97 | AGTAGCAC | -0.0755
98 | GAGGCCTC | -0.37
99 | AACAAATA | 0.285
100 | CTGGAACC | -0.209

Row | Sequence | PBM E-score
101 | AGTAATAC | 0.222
102 | CTATATAA | 0.152
103 | AGGGGAAA | 0.0237
104 | GATTTCCC | 0.0546
105 | CAACAAAC | 0.161
106 | AAATATAA | 0.305
107 | CGAAAATA | 0.23
108 | AGTCCTTA | -0.049
109 | ACTTCCGA | -0.0181
110 | AGGATAAC | -0.109
111 | CAGCAAAC | -0.0765
112 | ATTTATTC | 0.361
113 | ACTGACGA | -0.0835
114 | CCTTGGCC | -0.318
115 | GAAGATAC | 0.17
116 | GAGAATGA | 0.122
117 | AGAAATAT | 0.299
118 | GCTTATAA | 0.147
119 | ACGGATCA | 0.236
120 | AGTTCTTA | 0.171
121 | GACCTCCC | -0.249
122 | ACGGAAAC | -0.12
123 | AAAAACCC | 0.164
124 | ACGTTACT | 0.0376
125 | AGCTGCCA | -0.135

Row | Sequence | PBM E-score
126 | ATAATAAA | 0.366
127 | TAGAAGAA | 0.0772
128 | GTCGCGAC | 0.234
129 | CGTTCTAG | -0.0499
130 | GGCTACCA | -0.203
131 | AGGGAACA | 0.249
132 | GATGATCA | 0.0749
133 | GGTGAATA | 0.127
134 | CGCCAGAA | 0.043
135 | AGGAAAAA | 0.431
136 | GTGTTAGA | 0.0758
137 | AATTCCGG | 0.154
138 | AATATGAT | 0.317
139 | TAAAATGA | 0.217
140 | CAAGTCGA | -0.0109
141 | AGGATACT | -0.0125
142 | AACCAAAT | 0.228
143 | AATTGATG | 0.309
144 | CTAATAAA | 0.28
145 | AATAACCC | 0.203
146 | CACCGTGG | -0.311
147 | CGTAGATA | 0.0341
148 | AGATGAAC | 0.131
149 | AAAGAGAC | -0.0019
150 | AGAATAAT | 0.163

Row | Sequence | PBM E-score
151 | GGCTCCAC | -0.267
152 | CGATATTC | 0.123
153 | TGAGGACA | 0.00432
154 | AGGATTAG | 0.161
155 | TCAAGAGA | 0.0989
156 | AATTCTCA | 0.204
157 | CGTAATAA | 0.154
158 | ACAAATAG | 0.167
159 | AAAATTCA | 0.359
160 | TCGATTAA | 0.288
161 | AGTGGTCA | -0.103
162 | ACGGATAT | 0.192
163 | ATCTGGGC | -0.0818
164 | AGGTCTTG | -0.128
165 | CCAGATCG | -0.0568
166 | GACGGTCC | -0.273
167 | ATTTCTTA | 0.195
168 | GTGCCACA | -0.302
169 | AACCTTGT | -0.194
170 | AATCAATT | 0.247
171 | CTTTCTCC | -0.103
172 | CAGGCATC | 0.00941
173 | AAAATGAT | 0.369
174 | ATGATTCC | 0.336
175 | CCCCAAAC | -0.101
